This note sets out measurements from PubChem BioAssay (EPA / NIEHS).

Test [1] is described as follows: ATG_E_Box_CIS: Attagene CIS-FACTORIAL HepG2 Assay for human Enhancer Box (E-box) (AID 2282936). The conditions noted are these: HepG2 E-box cis-reporter transcription, actives raise or lower the signal. The essentials: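 DMSO served as negative control and baseline for bidirectional fitting. Human hepatoma HepG2 cells, transiently transfected with cis-reporter constructs, were dosed 24 h; reporter mRNA read by RT-PCR and capillary electrophoresis.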

Test [2] can be described thus: ATG_M_61_CIS: Attagene CIS-FACTORIAL HepG2 Assay for M61 Transcription Factor (Internal Marker) (AID 2282937). The conditions noted are these: HepG2 Attagene CIS-FACTORIAL M61 internal marker reporter; actives raise or lower the signal. In a few lines:
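Background-control endpoint: HepG2 cells with cis-regulated reporter constructs, 24 h exposure, reporter mRNA detected via fluorescent primer extension and capillary electrophoresis; values from bidirectional fitting with DMSO baseline.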

The nature of test [3]: ATG_EGR_CIS: Attagene CIS-FACTORIAL HepG2 Assay for human Early Growth Response 1 (EGR1) (AID 2282938). The conditions noted are these: HepG2 Attagene CIS-FACTORIAL EGR reporter mRNA; actives raise or lower the signal. The essentials:
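Endpoint derived by bidirectional fitting versus DMSO vehicle. Method: cis-promoter reporter units transfected into HepG2, 24 h dosing, RNA isolation, RT-PCR with 6-FAM primer extension and HpaI digestion, then capillary electrophoresis fluorescence detection.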

The nature of test [4]: ATG_M_19_CIS: Attagene CIS-FACTORIAL HepG2 Assay for M19 Transcription Factor (Internal Marker) (AID 2282939). The following applies: HepG2 Attagene CIS-FACTORIAL M19 internal marker reporter; actives raise or lower the signal. The essentials:
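HepG2 cells transiently transfected with cis-regulated multiplexed reporter units, dosed 24 h. Reporter mRNA quantified by RT-PCR and capillary electrophoresis; internal background marker fitted bidirectionally versus DMSO.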

Test [5] can be described thus: ATG_ERE_CIS: Attagene CIS-FACTORIAL HepG2 Assay for Estrogen Response Element (ERE) (AID 2282940). The conditions noted are these: HepG2 ERE cis-reporter, Attagene RNA transcript; actives raise or lower the signal. In a few lines: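 HepG2 cells transiently transfected with multiplexed cis-element reporter units, measuring endogenous transcription factor activity; ERE reporter mRNA quantified after 24 h exposure by RT-PCR, fluorescent labelling, HpaI digestion and capillary electrophoresis. Bidirectional change versus DMSO.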

Test [6] can be described thus: ATG_Ets_CIS: Attagene CIS-FACTORIAL HepG2 Assay for human Erythroblast Transformation Specific (ETS) (AID 2282941). The following applies: HepG2 ETS cis-reporter transcription, actives raise or lower the signal. The essentials:
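After transient cis-reporter transfection, HepG2 cells receive test chemical for 24 h. Reporter mRNA levels, measured by RT-PCR and capillary electrophoresis fluorescence, are analysed bidirectionally relative to the DMSO baseline.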

For test [7], the target named is Hepatocyte nuclear factor 3-beta (Homo sapiens) (UniProt Q9Y261). As to the kind of experiment: ATG_FoxA2_CIS: Attagene CIS-FACTORIAL HepG2 Assay for human Forkhead box A2 (FOXA2) (AID 2282942). The conditions noted are these: HepG2 cis-reporter transcription factor activity, 24 h; actives raise or lower the signal. In a few lines:
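Measured: reporter mRNA induction or loss in HepG2 transiently carrying multiple cis-regulated reporter units, 24 h after dosing. Quantified by RT-PCR plus capillary electrophoresis, normalised to DMSO.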

Test [8] in a line: ATG_FoxO_CIS: Attagene CIS-FACTORIAL HepG2 Assay for human Forkhead box O (FoxO) (AID 2282943). The following applies: HepG2 Attagene cis-reporter, FoxO element, mRNA; actives raise or lower the signal. In a few lines: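 Endogenous transcription factor activity read from multiplexed cis-promoter reporter transcripts in transiently transfected HepG2, 24 h after dosing. Reporter RNA measured via RT-PCR plus capillary electrophoresis of FAM-labeled products; gain or loss relative to DMSO.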

Test [9] in a line: ATG_GATA_CIS: Attagene CIS-FACTORIAL HepG2 Assay for human GATA Binding Protein (AID 2282944). The conditions noted are these: HepG2 GATA cis-element reporter, Attagene multiplex mRNA; actives raise or lower the signal. The essentials:
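HepG2 cells transiently transfected with multiplexed cis-element reporter units measure endogenous GATA activity; after 24 h compound exposure, reporter mRNA quantified by RT-PCR and capillary electrophoresis. Changes fitted in both directions vs DMSO.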

A short description of test [10]: ATG_GLI_CIS: Attagene CIS-FACTORIAL HepG2 Assay for human Zinc Finger Protein GLI1 (AID 2282945). The following applies: HepG2, Attagene cis-factorial reporter mRNA, GLI element; actives raise or lower the signal. In a few lines:
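Bidirectional curve fits relative to DMSO, using reporter mRNA levels from RT-PCR plus capillary electrophoresis. Cells were HepG2 transiently carrying cis-regulated reporter constructs, harvested 24 h after dosing.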

The nature of test [11]: ATG_GRE_CIS: Attagene CIS-FACTORIAL HepG2 Assay for human Glucocorticoid Response Elements (GRE) (AID 2282947). The conditions noted are these: HepG2 GRE cis-reporter, Attagene multiplex mRNA; actives raise or lower the signal. The essentials: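 Assay uses human hepatoma HepG2 cells transfected with cis-promoter reporter units, exposed 24 h. mRNA from reporters detected by RT-PCR plus capillary electrophoresis; DMSO serves as negative control and baseline.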

Test [12] can be described thus: ATG_ISRE_CIS: Attagene CIS-FACTORIAL HepG2 Assay for human Interferon Regulatory Factor 1 (IRF1) binding to an Interferon-Stimulated Response Element (ISRE) (AID 2282948). The conditions noted are these: HepG2 ISRE cis-reporter (Attagene), mRNA transcription readout; actives raise or lower the signal. The essentials: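 Quantitation relies on labelled RT-PCR fragments separated by capillary electrophoresis. Human HepG2 cells bearing cis-promoter reporter constructs were treated 24 h; DMSO served as baseline for bidirectional fitting.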

Test [13] can be described thus: ATG_M_32_CIS: Attagene CIS-FACTORIAL HepG2 Assay for M32 Transcription Factor (Internal Marker) (AID 2282949).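 Further: background control marker of the multiplexed CIS panel rather than a real target.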 The following applies: HepG2 Attagene cis-factorial M32 reporter, mRNA; actives raise or lower the signal. In a few lines: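 Following 24 h chemical exposure of HepG2 cells transiently expressing cis-promoter reporter constructs, reporter transcript levels were determined by RT-PCR with fluorescent labelling and capillary electrophoresis, then fitted bidirectionally against DMSO.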

Test [14] can be described thus: ATG_M_06_CIS: Attagene CIS-FACTORIAL HepG2 Assay for M06 Transcription Factor (Internal Marker) (AID 2282950). The conditions noted are these: HepG2 Attagene CIS-FACTORIAL M06 internal marker reporter; actives raise or lower the signal. In a few lines: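 Internal background marker within multiplexed cis-reporter HepG2 system. Cells transiently transfected, dosed 24 h; reporter mRNA measured by RT-PCR, HpaI digestion and capillary electrophoresis. Bidirectional fit relative to DMSO.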

Test [15] deals with Hypoxia-inducible factor 1-alpha (Homo sapiens) (UniProt Q16665). Put plainly: ATG_HIF1a_CIS: Attagene CIS-FACTORIAL HepG2 Assay for human Hypoxia Inducible Factor 1 (HIF1A) (AID 2282951). The following applies: HepG2 Attagene cis-factorial HIF1a reporter transcription; actives raise or lower the signal. In a few lines: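 Dosed 24 h, transfected HepG2 cells yielded total RNA whose reporter transcripts were RT-PCR-amplified and sized by capillary electrophoresis using fluorescent labelling; DMSO defined baseline, with gain and loss of signal both fitted.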

The target of test [16] is Hepatocyte nuclear factor 6 (Homo sapiens) (UniProt Q9UBC0). As to the kind of experiment: ATG_HNF6_CIS: Attagene CIS-FACTORIAL HepG2 Assay for human Hepatocyte Nuclear Factor 6 (HNF6) (AID 2282952). The following applies: HepG2 Attagene cis-factorial HNF6 reporter transcription; actives raise or lower the signal. The essentials: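 Transiently transfected HepG2 cells expressing cis-regulated reporter transcription units were exposed to chemical for 24 h in a 24-well format. Reporter transcript abundance was determined by fluorescence capillary electrophoresis.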

The target in test [17] is Heat shock factor protein 1 (Homo sapiens) (UniProt Q00613). As to the kind of experiment: ATG_HSE_CIS: Attagene CIS-FACTORIAL HepG2 Assay for human Heat Shock Transcription Factor 1 (HSE) (AID 2282953). The conditions noted are these: HepG2 HSE cis-reporter, Attagene RNA transcription; actives raise or lower the signal. The essentials:
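HepG2 cells transfected with cis-promoter reporter units sensing endogenous transcription factor activity; reporter mRNA quantified 24 h post-dose by RT-PCR and capillary electrophoresis of 6-FAM-labelled products. Bidirectional fitting against DMSO.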

Test [18] is described as follows: ATG_MRE_CIS: Attagene CIS-FACTORIAL HepG2 Assay for human Metal Responsive Element (MRE) (AID 2282954). The conditions noted are these: HepG2 MRE cis-reporter transcription, Attagene multiplex; actives raise or lower the signal. The essentials:
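After a 24 h chemical exposure, transiently transfected HepG2 cells yield RNA whose reporter sequences are amplified, FAM-labelled and sized by capillary electrophoresis. Curves are fitted bidirectionally relative to DMSO.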

Test [19] deals with Bile acid receptor (Homo sapiens) (UniProt Q96RI1). Put plainly: ATG_IR1_CIS: Attagene CIS-FACTORIAL HepG2 Assay for human Nuclear Receptor Subfamily 1 Group H Member 4 (NR1H4), IR1 submotif (AID 2282946). The conditions noted are these: IR1 reporter transcription, actives raise or lower the signal. In a few lines: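 Cells (human HepG2) carry transiently transfected cis-promoter reporter transcription units. Compounds are incubated 24 h, total RNA is reverse-transcribed and amplified, and labelled fragments are resolved by capillary electrophoresis. Curves use DMSO as baseline.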

The nature of test [20]: ATG_PBREM_CIS: Attagene CIS-FACTORIAL HepG2 Assay for human Phenobarbital-responsive Enhancer Module (PBREM) (AID 2282955). The following applies: HepG2 PBREM cis-reporter, Attagene multiplexed transcription; actives raise or lower the signal. In a few lines: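 Transfected liver-derived HepG2 cells exposed 24 h; PBREM reporter transcript quantified via RT-PCR and capillary electrophoresis, with activity in either direction referenced to DMSO.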

Calls of active or inactive are those of the source. How the source made its calls: active means hit-call score of the fitted dose curve at least 0.9, where 1 is the maximum; inactive means score below 0.9.

Sequence of Hepatocyte nuclear factor 3-beta (Homo sapiens) (Q9Y261 whole entry, looked up): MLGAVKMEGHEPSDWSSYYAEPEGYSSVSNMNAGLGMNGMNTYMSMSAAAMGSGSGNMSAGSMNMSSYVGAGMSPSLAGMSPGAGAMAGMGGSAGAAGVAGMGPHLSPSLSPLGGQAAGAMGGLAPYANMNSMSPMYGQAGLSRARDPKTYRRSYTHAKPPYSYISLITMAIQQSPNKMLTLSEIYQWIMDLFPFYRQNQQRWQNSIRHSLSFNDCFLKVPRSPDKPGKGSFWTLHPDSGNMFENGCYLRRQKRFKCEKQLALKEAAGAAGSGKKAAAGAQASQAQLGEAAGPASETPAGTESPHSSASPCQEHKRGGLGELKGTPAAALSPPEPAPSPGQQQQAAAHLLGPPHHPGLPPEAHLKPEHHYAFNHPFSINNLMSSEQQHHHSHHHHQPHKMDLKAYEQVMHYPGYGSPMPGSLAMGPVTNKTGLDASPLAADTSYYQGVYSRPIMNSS
Sequence of Bile acid receptor (Homo sapiens) (Q96RI1 whole entry, looked up, the tested form may be a part): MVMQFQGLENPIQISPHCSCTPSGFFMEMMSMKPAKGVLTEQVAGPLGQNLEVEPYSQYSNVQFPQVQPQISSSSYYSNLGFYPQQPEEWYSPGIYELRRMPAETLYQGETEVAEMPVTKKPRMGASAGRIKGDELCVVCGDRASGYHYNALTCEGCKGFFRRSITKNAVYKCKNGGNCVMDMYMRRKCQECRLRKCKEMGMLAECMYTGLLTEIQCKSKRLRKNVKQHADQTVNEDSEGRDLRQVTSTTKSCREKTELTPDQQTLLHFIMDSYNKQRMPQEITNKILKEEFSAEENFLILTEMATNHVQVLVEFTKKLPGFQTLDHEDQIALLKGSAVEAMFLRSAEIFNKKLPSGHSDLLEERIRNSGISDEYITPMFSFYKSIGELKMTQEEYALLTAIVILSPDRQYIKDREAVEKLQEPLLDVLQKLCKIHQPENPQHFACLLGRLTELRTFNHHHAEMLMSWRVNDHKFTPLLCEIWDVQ
Sequence of Hypoxia-inducible factor 1-alpha (Homo sapiens) (Q16665 whole entry, looked up): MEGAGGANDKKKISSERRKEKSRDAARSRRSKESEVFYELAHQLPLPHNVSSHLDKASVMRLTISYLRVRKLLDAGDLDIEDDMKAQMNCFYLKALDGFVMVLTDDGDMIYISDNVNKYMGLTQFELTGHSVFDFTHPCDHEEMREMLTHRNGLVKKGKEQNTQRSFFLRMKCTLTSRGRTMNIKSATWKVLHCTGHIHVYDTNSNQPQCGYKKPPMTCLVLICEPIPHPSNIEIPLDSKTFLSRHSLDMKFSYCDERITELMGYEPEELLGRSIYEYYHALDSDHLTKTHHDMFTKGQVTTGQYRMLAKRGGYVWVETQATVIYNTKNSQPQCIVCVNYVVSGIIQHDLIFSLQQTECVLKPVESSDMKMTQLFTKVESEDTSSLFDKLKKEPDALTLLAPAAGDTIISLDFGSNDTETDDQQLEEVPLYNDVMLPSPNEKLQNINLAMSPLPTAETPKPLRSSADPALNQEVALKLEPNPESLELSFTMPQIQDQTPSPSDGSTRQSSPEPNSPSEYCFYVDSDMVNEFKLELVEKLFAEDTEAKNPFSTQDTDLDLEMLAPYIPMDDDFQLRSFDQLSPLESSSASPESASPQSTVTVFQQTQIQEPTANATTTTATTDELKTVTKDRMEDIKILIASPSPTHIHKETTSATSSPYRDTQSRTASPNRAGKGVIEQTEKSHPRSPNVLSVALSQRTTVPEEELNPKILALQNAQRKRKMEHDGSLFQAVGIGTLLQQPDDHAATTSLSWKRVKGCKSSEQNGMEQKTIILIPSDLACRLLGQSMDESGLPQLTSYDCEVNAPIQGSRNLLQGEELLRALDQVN
Sequence of Hepatocyte nuclear factor 6 (Homo sapiens) (Q9UBC0 whole entry, looked up): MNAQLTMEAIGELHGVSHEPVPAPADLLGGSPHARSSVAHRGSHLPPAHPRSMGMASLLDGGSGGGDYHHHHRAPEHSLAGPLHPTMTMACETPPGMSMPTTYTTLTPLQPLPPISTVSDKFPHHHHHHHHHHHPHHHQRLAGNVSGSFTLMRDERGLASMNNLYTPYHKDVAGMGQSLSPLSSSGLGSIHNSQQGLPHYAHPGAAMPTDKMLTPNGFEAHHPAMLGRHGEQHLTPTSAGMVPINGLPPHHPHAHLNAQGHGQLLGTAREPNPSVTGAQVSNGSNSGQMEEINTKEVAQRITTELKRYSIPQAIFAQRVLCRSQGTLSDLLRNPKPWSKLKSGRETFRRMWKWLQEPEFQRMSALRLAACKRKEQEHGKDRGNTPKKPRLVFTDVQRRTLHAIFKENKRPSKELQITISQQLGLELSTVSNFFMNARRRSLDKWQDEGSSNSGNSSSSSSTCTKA
Sequence of Heat shock factor protein 1 (Homo sapiens) (Q00613 whole entry, looked up): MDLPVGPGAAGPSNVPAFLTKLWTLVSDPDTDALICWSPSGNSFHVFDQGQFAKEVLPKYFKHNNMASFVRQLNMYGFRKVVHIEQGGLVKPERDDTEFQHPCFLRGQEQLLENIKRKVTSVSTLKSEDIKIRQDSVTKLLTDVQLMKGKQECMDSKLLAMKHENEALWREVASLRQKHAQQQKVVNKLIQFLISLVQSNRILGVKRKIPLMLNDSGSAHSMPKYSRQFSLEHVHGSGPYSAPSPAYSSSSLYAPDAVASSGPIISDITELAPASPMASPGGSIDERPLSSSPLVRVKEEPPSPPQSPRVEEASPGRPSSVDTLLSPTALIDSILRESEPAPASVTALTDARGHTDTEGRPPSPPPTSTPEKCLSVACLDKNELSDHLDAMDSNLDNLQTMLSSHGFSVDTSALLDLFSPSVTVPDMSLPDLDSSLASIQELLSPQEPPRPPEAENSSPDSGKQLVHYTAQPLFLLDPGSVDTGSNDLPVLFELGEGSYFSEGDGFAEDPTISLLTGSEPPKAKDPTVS

The AC50 is the concentration giving half of the maximal activity seen. As to `CC1(C)O[C@@H]2C[C@H]3[C@@H]4C[C@H](F)C5=CC(=O)CC[C@]5(C)[C@H]4[C@@H](O)C[C@]3(C)[C@]2(C(=O)CO)O1`, the result in [1], in [2], in test [3], in test [4], in test [5] and in test [6] was inactive. Also, the compound was classed as inactive in [7], in test [8], in test [9], in test [10], in test [12] and in test [13]. Also, the result in test [14], in test [15], in [16], in test [17] and in test [18] was inactive. Moreover, in [11], the AC50 is 82.3 nM (active).
As for `CCCC(=O)OCc1ccccc1`, the result in test [1], in [2], in [3], in test [4], in test [5] and in test [6] was inactive. Moreover, the call in test [7], in test [8], in test [9], in test [10], in [19] and in test [12] was inactive. Besides, the result in test [13], in test [14], in test [15], in test [16], in test [17] and in [18] was inactive.
As for `COCCCOCCCOC`, the outcome in test [1], in test [2], in test [3], in test [4], in test [5] and in test [6] was inactive. Also, the compound was called inactive in test [7], in test [8], in test [9], in test [10], in test [19] and in [12]. Besides, the compound was classed as inactive in test [13], in test [14], in test [15], in test [16], in test [17] and in test [18]. The outcome in test [20] was inactive.
On to `O=c1[nH]nc(-c2ccc([N+](=O)[O-])o2)o1`, for which the outcome in test [1], in test [2], in test [3], in test [4], in test [5] and in [6] was inactive. Further, the call in test [7], in test [8], in test [9], in [10], in [11] and in [12] was inactive. In addition, the compound was called inactive in test [13], in test [14], in [15], in test [16], in test [17] and in [18].
As for `CCC(C)C=O` (configuration not stated), the result in [1], in [2], in test [3], in test [4], in test [5] and in test [6] was inactive. The result in test [7], in test [8], in test [9], in test [10], in test [19] and in test [12] was inactive. Moreover, the compound was called inactive in test [13], in test [14], in test [15], in [16], in test [17] and in test [18]. The result in [20] was inactive.
Regarding `Nc1cccc(C(F)(F)F)c1`, the outcome in test [1], in test [2], in test [3], in test [4], in [5] and in test [6] was inactive. Besides, the result in test [7], in test [8], in test [9], in test [10], in [19] and in [12] was inactive. In addition, the call in [13], in test [14], in test [15], in [16], in test [17] and in test [18] was inactive.
For `C=C[Si](C)(C)O[Si](C)(C)C=C`, the outcome in test [1], in test [2], in [3], in test [4], in test [5] and in test [6] was inactive. Moreover, the result in test [7], in [8], in [9], in [10], in test [11] and in test [12] was inactive. Besides, the call in test [13], in [14], in test [15], in test [16], in test [17] and in [18] was inactive.
As to `O=C(c1ccc(O)cc1)c1ccc(O)cc1O`, the result in test [1], in test [2], in test [3], in test [4], in [6] and in [7] was inactive. The outcome in [8], in test [9], in test [10], in test [19], in test [11] and in [13] was inactive. Further, the compound was classed as inactive in test [14], in [15], in test [16], in test [17], in test [18] and in test [20]. The AC50 in [5] is 840 nM (active).
